{
  "source": "PubChem BioAssay AID1845225",
  "about": "(National Center for Advancing Translational Sciences (NCATS), 2023)",
  "note": "Records with an inconclusive call do not appear. A number with no mark means an inactive call. Calls follow the shape of the dose curve; as a rule, active = well fitted curve in the direction sought with a large enough effect; inconclusive = small, poorly fitted or top-dose-only effect, or effect the other way, or another doubt; inactive = no such curve, though single readings can be large or run the other way.",
  "data": [
    {"test": "Confirmatory redox qHTS assay for identification of artifact compounds.", "details": "Amplex Red/HRP redox cycling with DTT, fluorescence; series mostly up to 39 µM; redox activity vs DA3003: at the top concentration", "text": "PI: Alexander Tropsha Ph.D. UNC Eshelman School of Pharmacy University of North Carolina, Chapel Hill, North Carolina Hits from high-throughput screening (HTS) of chemical libraries are often false positives due to their interference with the assay detection technology. In response to this problem, we generated the largest publicly available library of chemical liabilities and developed a free webtool to predict HTS artifacts, both of which are described herein. More specifically, we generated, curated, and integrated HTS datasets for thiol reactivity, redox activity, and luciferase (firefly and nano) activity. Using these curated datasets, we developed and validated several Quantitative Structure-Interference Relationship (QSIR) models to predict nuisance behavior. […] These models were employed for virtual profiling of the National Center for Advancing Translational Science's (NCATS) in-house library, and 256 compounds for each assay were selected for the experimental validation of nuisance behavior. The BA for these external predictions ranged from 58 to 78% for compounds within the applicability domains of the models. […] The models developed in this study, along with aggregation models previously developed by our group (SCAM Detective) were implemented in \"Liability Predictor,\" an online tool which may be used as part of chemical library design or for triaging HTS hits. Both the models and the curated datasets are publicly available at https://liability.mml.unc.edu/.\nPROTOCOL TABLE SEQUENCE No. (e.g., 1, 2, 3, etc.); […] (e.g., Cells, Incubation, Reagent, etc.); VALUE; DESCRIPTION. 1; Reagent; 3 uL; Amplex Red and HRP mixture. 2; Compounds and control; 16 nL; Kalypsis pin tool (Wako USA) equipped with a 1536-well pin head. 3; Incubation; 15 min. 4; Reagent; 1 uL; […]. 5; Incubation; 30 min. 6; Detection; Fluorescence, ViewLux microplate reader, 525 nm excitation, 598 nm emission. NOTES (numbers refer to Sequence numbers above) 1. 3 uL of a mixture containing Amplex Red (25 uM final concentration) and horseradish peroxidase (HRP; 250 mU/mL final concentration) in assay buffer (HBSS) was dispensed into all wells of a 1536-well assay plate (solid-bottom black plate; Greiner Bio One, Monroe, NC). 2. […] 3. 15 min. incubation at room temperature protected from light. 4. 1 uL of DTT (prepared fresh; final concentration 250 uM) was dispensed for a final assay volume of 4 uL. 5. Plates were centrifuged (121xg, 15 seconds) and incubated for 30 minutes at room temperature protected from light. 6. Samples were read for fluorescence (Ex/Em = 525(20)/598(25) nm) on a ViewLux CCD imager (PerkinElmer). Data were normalized to DMSO (0% activity) and DA3003 (10 uM final concentration; 100% activity) and the resulting percent inhibition data were fitted to a 4-parameter Hill equation using NCATS in-house software.", "units": {"redox activity vs DA3003": "%"}, "values": [
      {"smiles": "Oc1cccc[c]1[Hg][Cl]", "redox activity vs DA3003": -0.83},
      {"smiles": "CCCOC(=O)c1ccccc1C(=O)OCCC", "redox activity vs DA3003": -1.08},
      {"smiles": "Cn1c(=O)n(C)c2cc(CNCCc3ccccc3)ccc21", "redox activity vs DA3003": 0.209},
      {"smiles": "Cc1ccc(C(C)C)c(OCC(=O)N2CCN(CCc3ccncc3)CC2)c1", "redox activity vs DA3003": 5.17},
      {"smiles": "CSc1nc(NC(C)C)nc(NC(C)C)n1", "redox activity vs DA3003": -0.557},
      {"smiles": "CCOc1ccc(CCNC(=O)c2cc3ccccc3n2CCN2CCOCC2)cc1OCC", "redox activity vs DA3003": 18.3},
      {"smiles": "Clc1ccc(C(Cl)(Cl)Cl)cc1Cl", "redox activity vs DA3003": -1.25}
    ]}
  ]
}
